# SENP8 block-1: inhibitors of human SENP8 protease | 360,000 compounds, 0.64% hits | AID 602440 | recombinant SENP8, Nedd8 substrate fluorescence | inhibition, % at 20 µM; in the data active means inhibition mostly above about 40%, no sharp cut-off; inactive means mostly below about 27%
# Target sequence (Q96LD8 whole entry, looked up): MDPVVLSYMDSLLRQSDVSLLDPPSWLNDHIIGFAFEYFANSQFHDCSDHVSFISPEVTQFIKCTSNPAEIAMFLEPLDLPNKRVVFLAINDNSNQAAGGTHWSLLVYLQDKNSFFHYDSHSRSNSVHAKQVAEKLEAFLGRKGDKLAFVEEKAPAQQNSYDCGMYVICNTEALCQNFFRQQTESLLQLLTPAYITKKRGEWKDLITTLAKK
# SENP8 block-2: inhibitors of human SENP8 protease | purified SENP8, Z-RLRGG-aminoluciferin cleavage, luminescence | inhibition, % at 10 µM | 330,000 compounds, 1.2% hits | AID 2540 | Q96LD8; in the data active means inhibition above about 50%
# SENP6 block: inhibitors of human SENP6 protease | Q9GZR1 | Recombinant SENP6 catalytic domain, aminoluciferin luminescence | inhibition, % at 10 µM | 330,000 compounds, 1.8% hits;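 active means inhibition above about 50% at the single tested dose, limit read from the data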;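 further: plate controls were DMSO wells with enzyme for no effect and DMSO wells lacking enzyme for full effect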
# Platelet DG rel: platelet dense granule release activity; human platelet-rich plasma, SFLLRN dense granule ATP release, luminescence; 300,000 compounds, 0.22% hits; inhibition, %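 (compounds screened at 7.5 µM in platelet-rich plasma)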;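 active means mean replicate score, as percent of positive control, at or above 50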
# SENP7 block: blocks the human protease SENP7 | Q9BQF6 | 330,000 compounds, 1.5% hits | recombinant SENP7, Z-RLRGG-aminoluciferin luminescence, 40 min | AID 434973 | inhibition, % at 5 µM;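 active means inhibition above about 50% at the single test dose, limit read from the data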;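 further: plate controls were DMSO with enzyme for no effect and no enzyme buffer wells for full effect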
# SENP8 conf: confirmation of human SENP8 protease inhibitors | Recombinant SENP8, Z-RLRGG-aminoluciferin luminescence, 60 min | shares compounds with SENP7 block | 6,200 compounds, 40% hits | inhibition, % at 12.5 µM;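 active means mean inhibition across replicates above about 50%, limit read from the data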
# SENP6 conf: confirmation of human SENP6 protease inhibitors; inhibition, % at 12.5 µM; recombinant SENP6, Z-RLRGG-aminoluciferin luminescence; 6,200 compounds, 58% hits; shares compounds with SENP7 block
# SENP7 conf: confirmation of human SENP7 protease inhibitors; shares compounds with SENP7 block; inhibition, % at 12.5 µM; recombinant SENP7, Z-RLRGG-aminoluciferin luminescence, 40 min; 6,200 compounds, 69% hits
# Casp3 SENP sel: selectivity test for SENP inhibitors: human caspase-3 inhibition; shares compounds with SENP7 block; purified caspase-3, Z-DEVD-aminoluciferin luminescence, 60 min; 6,200 compounds, 60% hits; inhibition, % at 12.5 µM; AID 488918;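 active means mean inhibition above about 50%, limit read from the data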;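 further: plate controls were enzyme with DMSO for no effect and wells without caspase-3 for full effect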
# Target sequence (P42574 28-227 limits assumed): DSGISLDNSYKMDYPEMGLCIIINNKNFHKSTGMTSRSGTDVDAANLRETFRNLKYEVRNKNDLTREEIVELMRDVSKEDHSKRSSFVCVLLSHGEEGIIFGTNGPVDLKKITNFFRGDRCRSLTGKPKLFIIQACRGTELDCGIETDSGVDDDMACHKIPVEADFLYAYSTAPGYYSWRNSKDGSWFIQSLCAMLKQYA
# SENP luc ctr: luminescence interference (SENP counter-screen); inhibition, % at 12.5 µM; 6,200 compounds, 39% hits; shares compounds with SENP7 block; Pre-incubated SENP8/Z-RLRGG-aminoluciferin, luciferase luminescence interference;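 active means mean inhibition above about 50% when retested at one dose, limit read from the data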;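 further: plate controls were DMSO wells with completed reaction for no effect and substrate without enzyme for full effect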
# * = called active by the depositor; i = inactive; / = not tested or not shown. Most compounds without a hit are left out; they make up all but 2.4% or so of the library.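 How the source made its calls, unless noted: active means mean inhibition above about 50% in the one-dose retest (limit read from the data); inactive means the rest.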
SMILES,SENP8 block-1,SENP8 block-2,SENP6 block,Platelet DG rel,SENP7 block,SENP8 conf,SENP6 conf,SENP7 conf,Casp3 SENP sel,SENP luc ctr
COc1ccc(/C=C2\CCc3ccccc3C2=O)cc1OC,1,33,52*,7,25,69*,62*,62*,27,42
CCCNC(=O)c1n[nH]c2c1CC(C(C)(C)CC)CC2 (stereo not given),16,1,2,/,-6,/,/,/,/,/
Clc1ccc2oc(-c3ccccn3)nc2c1,-42,28,67*,3,57*,33,56*,86*,78*,31
Cc1ccccc1NC(=O)c1nnn(-c2ccc3c(c2)OCCO3)c1N,8,17,32,-7,23,/,/,/,/,/
CC1CCc2c(sc(NC(=O)c3cccs3)c2C(=O)O)C1 (stereo not given),-28,76*,88*,-5,-4,86*,86*,92*,66*,86*
COc1ccc(-c2cc(-c3ccc(Cl)cc3)n[nH]2)c(O)c1,19,64*,70*,0,64*,25,48,87*,14,66*
COc1ccc(C2N=C(c3ccccc3)NO2)cc1OC (stereo not given),-9,19,8,3,9,/,/,/,/,/
Cc1cc(C(=O)Nc2nc3ccc(Cl)cc3s2)nn1C,-8,-4,-7,-8,48,/,/,/,/,/
Cc1ccc2nc(/C(C#N)=C/c3ccc(O)c(O)c3)[nH]c2c1,-163,17,65*,4,8,54*,48,72*,30,9
CCCC(C)(C)C(=O)N1CCC1(C)C(=O)NS(=O)(=O)c1ccc(Cl)cc1 (stereo not given),10,/,/,/,/,/,/,/,/,/
O=C(NC(=S)Nc1ccc(S(=O)(=O)Nc2nccs2)cc1)c1ccc(F)cc1,11,23,64*,1,1,36,33,66*,45,52*
CCOC(=O)/C=C(\C)Sc1cc(=O)oc2ccccc12,10,-9,-20,-7,-9,/,/,/,/,/
Cc1ccc(C(=O)Nc2ncc(C)s2)o1,-1,35,60*,23,67*,62*,58*,87*,90*,67*
COc1cc2sc3cc(NCc4ccc5c(c4)OCO5)ccc3c(=O)c2cc1OC,-494,44,-25,/,70*,-24,-14,-3,7,18
Cc1cccc(C(=O)OC2CCOC2=O)c1C (stereo not given),7,4,-2,-9,5,/,/,/,/,/
CCCC#Cc1ccc2c(c1)COc1c3ccccc3nn1-2,8,89*,92*,-2,73*,53*,70*,90*,86*,28
O=c1cc(-c2ccccc2)[nH]n1-c1ccc([N+](=O)[O-])cc1,40,79*,84*,-1,25,86*,93*,100*,90*,71*
O=C1/C(=C/c2ccncc2)CCc2ccccc21,-5,7,50,39,1,/,/,/,/,/
C[C@H](CO)N1C[C@H](C)[C@@H](CN(C)C(=O)Nc2ccccc2)Oc2ccc(NC(=O)CCC(F)(F)F)cc2C1=O,5,6,4,/,11,/,/,/,/,/
COc1cccc(C(=O)/C=C/Nc2ccc(S(=O)(=O)Nc3ncccn3)cc2)c1,-386,21,63*,4,35,4,5,-2,20,-5
N/C(=N\O)c1cn(Cc2ccccc2Cl)c2ccccc12,18,-2,-30,6,3,/,/,/,/,/
COc1ccc(NC(=O)c2ccccn2)cc1,0,81*,94*,58*,91*,85*,86*,98*,95*,85*
Cc1cc(C(=O)NNC(=O)[C@H](C)NC(=O)c2ccc(Br)cc2)c(C)o1,8,-3,-15,/,2,/,/,/,/,/
CC(=O)c1cc2c(=O)c3cc(C)ccc3oc2nc1C,-144,64*,75*,-8,64*,44,23,50,56*,10
O=C(CCNC(=O)C1CCN(S(=O)(=O)c2ccccc2)CC1)NCc1ccncc1,8,-4,1,8,4,/,/,/,/,/
SMILES,SENP8 block-1,SENP8 block-2,SENP6 block,Platelet DG rel,SENP7 block,SENP8 conf,SENP6 conf,SENP7 conf,Casp3 SENP sel,SENP luc ctr
COc1cc(/C=C/c2ccc3cccc(O)c3n2)c(Br)cc1O,-219,87*,84*,0,77*,63*,86*,100*,55*,10
COc1ccccc1N=c1oc2cc(O)ccc2cc1C(=O)NCC1CCCO1 (stereo not given),-239,-2,-3,2,0,/,/,/,/,/
COCCNC(=O)CN(C(=O)c1ccc(N2CCCC2)nc1)c1ccc(F)c(Cl)c1,-5,56*,51*,7,1,13,10,12,4,7
CCCOc1cc2c(C#N)c(N3CCCC3)nc(N)c2c(N)n1,i,67*,85*,-1,61*,39,75*,39,/,0
Cc1c(C(C)(C)C)s/c(=N/S(=O)(=O)c2ccccc2)n1C,11,-11,-10,-10,3,/,/,/,/,/
CSc1ccc(C=NNc2ccc(S(=O)(=O)Nc3ccccc3C(=O)O)cc2[N+](=O)[O-])cc1,35,15,-13,/,3,/,/,/,/,/
CN1c2ccccc2-c2ccccc2S1(=O)=O,11,/,/,/,/,/,/,/,/,/
CCOc1cc(/C=N/Nc2ccc(S(=O)(=O)Nc3ccccc3C(=O)O)cc2[N+](=O)[O-])cc(Cl)c1O,30,/,/,/,/,/,/,/,/,/
Cn1cccc1C(=O)NCCc1ccccc1,11,36,67*,13,57*,43,44,80*,83*,59*
CSCc1c(C(=O)OCC(=O)c2ccc[nH]2)oc2ccccc12,2,-6,-20,/,-20,/,/,/,/,/
COc1ccc(NC(=O)Nc2ccc(F)cc2F)c(C)c1,18,1,-3,1,4,/,/,/,/,/
c1ccc(CCc2cccnc2)cc1,10,/,/,/,/,/,/,/,/,/
CCCCSc1nnc(CSc2nc3nc(C)cc(C)n3n2)o1,10,-4,-37,3,78*,7,8,-6,-1,0
COc1ccc(-c2cn3nc4c(nc3n2)CCCC4)cc1,-50,/,/,/,/,/,/,/,/,/
O=C(O)CCN1C(=O)/C(=C/c2ccc(-c3nc4ccccc4s3)o2)SC1=S,6,-5,7,-3,8,/,/,/,/,/
Cc1cc(C)c2nc(-c3ccccc3)ccc2c1,16,/,/,/,/,/,/,/,/,/
Oc1ccccc1/C=N/Nc1nc2ccccc2o1,-26,69*,83*,11,79*,28,62*,92*,66*,31
CCN(CC)CCOC(=O)c1ccc(NC(=O)CSc2nnc(-c3cccs3)n2CC)cc1,4,/,/,/,/,/,/,/,/,/
COc1cccc(NC(=O)Nc2ccc3c(c2)OCO3)c1,-3,55*,73*,24,79*,54*,51*,84*,74*,71*
CCOc1cccc(/C=C/c2cc(C(=O)O)c3ccccc3n2)c1OC,-430,0,1,1,-4,/,/,/,/,/
